PMP22 txn: modulators of PMP22 gene transcription in S16 Schwann cells. S16 Pmp22-F2sN Schwann cells, FLuc/NLuc coincidence luminescence, 24 h. Potency, µM (top dose mostly 57.5 µM), without a hit: top-dose activity change, negative = inhibition, most hits filed as inhibitors. hit rate 2% among 43,000; active = clear falling dose curves in both reporters; inconclusive = both reporters move, but less clearly or upward; inactive = either reporter flat; the % is the NLuc reporter signal
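S16(c9) Schwann cells with FLuc/NLuc coincidence reporter in the Pmp22 3' UTR; compounds pin-transferred, 24 h at 37C. Dual-luciferase read: FLuc first, then NLuc after Stop&Glo, each 10 min at room temperature.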
p53null 39C kill: p53 null cell cytotoxicity, nonpermissive temperature; hit rate 0.97% among 55,000; H1299 p53-null (neo) cells, 39C, ATPlite viability, 24 h; Potency, µM (highest dose often 46.1 µM), without a hit: top-dose activity, negative = cell killing, most hits filed as cytotoxic;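 note: 0% = DMSO only and -100% = full killing by 100 µM tamoxifen; nearly all actives have a fitted effect of over 50% in size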
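Following overnight plating at 37C (600 cells/well), H1299-neo or H1299-p53A138V cells are dosed up to 46 uM. Incubation lasts 24 hr at 39C before ATP detection.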
mTORC1 inh: reduces mTORC1 signaling in Tsc2 and p53 null MEF cells | hit rate 0.78% among 44,000 | Potency, µM (highest dose often 38.3 µM), without a hit: at the top dose activity change, negative = inhibition, hits mostly inhibitors | Tsc2-/- p53-/- MEF, phospho-rpS6 immunofluorescence/PI, 24 h | AID 493208;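 note: plate controls were DMSO for no effect and rapamycin for full effect; nearly all actives have a fitted effect of over 50% in size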
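Tsc2-/-, p53-/- MEFs (empty-vector stable line) in DMEM + 10% FBS were treated with compounds 24 h at 37 degree Celsius, fixed, and immunostained for phospho-rpS6 (Alexa-488) with propidium iodide counterstain. Laser-scanning cytometry gave % positive cells, normalized against 7.5 nM rapamycin and DMSO.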
S16 viability: S16 Schwann cell cytotoxicity; S16 Pmp22-F2sN Schwann cells (luciferase reporters placed in the Pmp22 gene) viability, CellTiter-Glo, 24 h; Potency, µM (top dose mostly 57.5 µM), inactives show at the highest dose activity change, negative = cytotoxicity, hits mostly cytotoxic; hit rate 0.48% among 43,000; AID 1508642; note: nearly all actives have a fitted effect of over 65% in size
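CellTiter-Glo counter-screen, qHTS, 1536-well. Cells: S16(c9) Pmp22-F2sN, 500-1,000/well in DMEM + 10% FBS. Cpd 23 nL pin transfer, 24 h, 37C/5% CO2. Read: luminescence, CCD imager.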
p53null 32C kill: kills p53 null cells at the permissive temperature. Potency, µM (doses to about 46.1 µM), for the others: at the highest dose activity change, negative = cytotoxicity, usual class: cytotoxic. hit rate 0.62% among 55,000. H1299-neo p53 null cells, ATP luminescence, 24 h, 32C;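 note: 0% = DMSO only and -100% = full killing by 100 µM tamoxifen; nearly all actives have a fitted effect of over 55% in size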
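Luminescent ATP readout gave cell viability of p53-null H1299-neo cells after a 24 h compound exposure at the permissive 32C. Titrations ran up to 46 uM, and AC50s were fitted with the standard Hill equation.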
Starred values were filed as active, the others as inactive; [ ] = another dose, or the depositor's remark. Only some compounds are listed: those with a hit (about 3.2% of all), similar ones and a draw of the others. Unless noted, calls come from the whole dose curve; as a rule, active = well fitted curve in the direction sought with a large enough effect; inconclusive = small, poorly fitted or top-dose-only effect, or another doubt; inactive = no such curve, though single readings can be large; an effect the other way counts as inactive or inconclusive. Unless noted, % is set by controls: 0 for no effect and ±100 for the full control effect; potency is the fitted concentration of half-maximal effect.

Results for C#CCn1c(/C=C/c2ccc(Cl)cc2)nc2ccccc21 ?
PMP22 txn: 3%; p53null 39C kill: 4µM*; mTORC1 inh: 1%; S16 viability: inconclusive; p53null 32C kill: 3.2µM*

What do the screens show for `O=C(NC1CCCCC1)/C(=C/c1ccc(Cl)cc1)NC(=O)c1ccccc1`?
PMP22 txn: inconclusive; p53null 39C kill: 22%; mTORC1 inh: 15µM*; S16 viability: inconclusive; p53null 32C kill: 6%

What do the screens show for `O=C(Nc1nc2c(F)cc(F)cc2s1)c1ccc2c(c1)OCCO2`?
PMP22 txn: inconclusive; p53null 39C kill: -40%; mTORC1 inh: 0%; S16 viability: -3%; p53null 32C kill: -17%

Results for Cc1ncc(CO)c2c1Oc1nc(-c3ccc(Cl)cc3)nc(SCC(=O)N3CCCCC3)c1C2 ?
PMP22 txn: inconclusive; p53null 39C kill: -23%; mTORC1 inh: -2%; S16 viability: inconclusive; p53null 32C kill: -1%

What do the screens show for `COc1cc(NC(=O)c2ccccc2[N+](=O)[O-])ccc1NC(=O)C(C)C`?
p53null 39C kill: 9%[1.84 µM]

Results for CCCc1cc(=O)oc2cc(OCc3ccc(OC)cc3)c(Cl)cc12 ?
p53null 39C kill: 8%[1.84 µM]

How did Cc1ccc(Sc2c(C)nn(C(=O)c3ccc(Cl)cc3)c2C)cc1 do in these assays?
PMP22 txn: -14%; p53null 39C kill: 9%; mTORC1 inh: 4%; S16 viability: -6%; p53null 32C kill: 13%

Results for Cc1nc2nc(SCc3c(F)cccc3Cl)nn2c(C)c1Cc1ccccc1 ?
PMP22 txn: inconclusive; p53null 39C kill: 4%; mTORC1 inh: 6%; S16 viability: inconclusive; p53null 32C kill: -1%

Results for COC(=O)c1nc2n(n1)C(c1cc(OC)ccc1OC)C=C(c1ccc(Br)cc1)N2 (stereo not given) ?
PMP22 txn: inconclusive; p53null 39C kill: -3%; mTORC1 inh: -17%; S16 viability: inconclusive; p53null 32C kill: 18%

Results for CCCCCn1c(=O)[nH]c2cc(C(=O)NCc3ccc(Cl)cc3)ccc2c1=O ?
PMP22 txn: -1%; p53null 39C kill: -9%; mTORC1 inh: 5%; S16 viability: 2%; p53null 32C kill: 1%

Results for O=C(CSc1nncn2c1cc1occc12)Nc1ccc(F)c(Cl)c1 ?
PMP22 txn: -26%; p53null 39C kill: -20%; mTORC1 inh: -15%; S16 viability: -3%; p53null 32C kill: 1%

What do the screens show for `Cn1nnnc1SCCCNCc1ccccc1OCc1ccc(Cl)cc1`?
PMP22 txn: inconclusive; p53null 39C kill: -16%; mTORC1 inh: 13µM*; S16 viability: -23%; p53null 32C kill: -1%

What do the screens show for `Cc1cccc2c1-c1sc(C(=O)NCCc3ccc(Cl)cc3)cc1CO2`?
PMP22 txn: inconclusive; p53null 39C kill: inconclusive; mTORC1 inh: inconclusive; S16 viability: 32µM*; p53null 32C kill: 0%

Results for COc1cc(C(=O)N(CCCN(C)C)c2nc3c(OC)cccc3s2)cc(OC)c1OC ?
PMP22 txn: inconclusive; p53null 39C kill: -19%; mTORC1 inh: 18µM*; S16 viability: -1%; p53null 32C kill: 1%

How did Cc1c(C(=O)NCc2ccc(Cl)cc2)sc2nc3n(c(=O)c12)CCCC3 do in these assays?
PMP22 txn: -31%; p53null 39C kill: 3%; mTORC1 inh: 10%; S16 viability: -26%; p53null 32C kill: 13%

Results for COc1ccc2nc(-c3ccc(N)cc3)[nH]c2c1 ?
p53null 39C kill: inconclusive; p53null 32C kill: 13µM*

Results for CC(=O)c1cccc(Nc2nc(-c3cccc(C)c3)nc3ccccc23)c1 ?
PMP22 txn: inconclusive; p53null 39C kill: 11µM*; mTORC1 inh: inconclusive; S16 viability: inconclusive; p53null 32C kill: inconclusive

Results for COc1ccc(-c2nc(CN3CCC(C(=O)NCCCN4CCN(c5ccccc5F)CC4)CC3)c(C)o2)cc1OC ?
PMP22 txn: inconclusive; p53null 39C kill: -30%; mTORC1 inh: 15µM*; S16 viability: inconclusive; p53null 32C kill: -18%

How did CCCCn1c(CNC(=O)c2ccc(OC)cc2)nnc1SCC(=O)Nc1ccc(OC)cc1 do in these assays?
PMP22 txn: -3%; p53null 39C kill: -14%; mTORC1 inh: -1%; S16 viability: 3%; p53null 32C kill: -2%

How did O=C(O)c1ccc(NC(=O)c2cc3ccccc3o2)cc1 do in these assays?
PMP22 txn: -8%; p53null 39C kill: inconclusive; mTORC1 inh: 9%; S16 viability: 5%; p53null 32C kill: 13µM*

How did Cc1cccc(-n2ncc3c(Nc4c(C)cc(C)cc4C)ncnc32)c1 do in these assays?
PMP22 txn: -29%; p53null 39C kill: 7%; mTORC1 inh: inconclusive; S16 viability: -18%; p53null 32C kill: 25%

Results for COCCCn1c(=N)c(C(=O)NC2CCCC2)cc2c(=O)n3cc(C)ccc3nc21 ?
PMP22 txn: -5%; p53null 39C kill: 4%; mTORC1 inh: 0%; S16 viability: 5%; p53null 32C kill: 0%

Results for CC(C)OCc1cc(CN2CCN(c3ccccc3)CC2)c(O)c2ncccc12 ?
PMP22 txn: 5.1µM*; p53null 39C kill: 1.3µM*; mTORC1 inh: inconclusive; S16 viability: inconclusive; p53null 32C kill: inconclusive

Results for COCCNC(=O)C1CCN(C(=O)c2cc3sccc3n2Cc2ccc(Cl)cc2)CC1 ?
PMP22 txn: 10µM*; p53null 39C kill: 9%; mTORC1 inh: 1%; S16 viability: inconclusive; p53null 32C kill: 11%

Results for CCOC(=O)c1ccc(NC(=O)CC2C(=O)OCCN2CC)cc1 (stereo not given) ?
PMP22 txn: inconclusive; mTORC1 inh: inconclusive; S16 viability: 5%

How did CCc1ccc(S(=O)(=O)Nc2cccc(-c3ccc(N4CCCCC4)nn3)c2)s1 do in these assays?
p53null 39C kill: 13µM*; mTORC1 inh: 0%; p53null 32C kill: 16µM*

Results for Cc1cc(C)c2c(N)c(C(=O)Nc3ncc(C)s3)sc2n1 ?
p53null 39C kill: 1µM*; p53null 32C kill: 0.89µM*

Screening results deposited in PubChem BioAssay by National Center for Advancing Translational Sciences (NCATS).
